The full ranking holds about 59,000 sequences; the median of the read-out is about -0.00055, and the lowest 2% start at about -2. The entries come from a sample that favours the lowest values as a whole.

A short description of this experiment: Identification of proteins required for the processing of the EWS-FLI1 nascent transcript.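 Further: robust z of luciferase light less the median z of siRNAs with the same seed.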 The note with it: TC32 Ewing sarcoma NR0B1-luc vs CMV-luc (EWS-FLI1 target promoter against control promoter), 48 h; screened at 20 nM (by protocol). The method in brief: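 Readout: OneGlo luminescence, 48 h post-transfection, TC32-NR0B1-luc vs TC32-CMV-luc in parallel. siRNA 20 nM final, RNAiMax lipid, 600 cells/well; z-score-MAD transformed, then seed-adjusted.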
For UAAGCAUAUAUUCCCGUAC against CDC7, the seed-corrected z-score was 0.52.
For the sequence AUUUUGUCACUGGAAAGGC against OIP5, the seed-corrected z-score was 0.784.
Sequence UUUGGGUCCUCGAUCACCC against COL8A1 had a seed-corrected z-score of -1.06.
AACGUAGAAAAGCAUAUCG against DENND5B showed a seed-corrected z-score of -0.0535.
In the case of CAAGUUUUUAUUAUCCUGC against EPHA10 it was -0.0524; in that of UUCUACUCUAGCAAUUUCC against NDC80, -2.12; in that of UUCUUAUUGAGUUUCAGCC against MSN, 0.564.
In the case of AAUGUGGUGAAUACCUCGC against TXLNA it was 0.621; in that of AUACUGUAGACGUACCUCU against F2R, -0.762; in that of UACCGAUUUGGUAAUAUCG against LY75, -0.557.
UUUGGUUUGAGCAGUCAAG against COMMD1 came in with a seed-corrected z-score of -2.03.
In the case of UUCCGUUGAUUCUUUCUCC against KAT5 it was -1.63.
In turn, UACGUGCCGAGUCAUCAGU against DOK4 came in with a seed-corrected z-score of -2.12.
In the case of UAAUCUAUCCAGGAAUUCC against TTC5, the seed-corrected z-score was 0.1.
In the case of AGUAGUCACACUGUUGUGC against NXNL2 it was -4.17; in that of UUGAUAUUUGUGAAUCUCC against FERMT1, -0.474; in that of UCGAAGUUUACUGCGGUCC against HINFP, -2.19.
Sequence UUGGGUCCGAGGAACAACU against ZNF469 came in with a seed-corrected z-score of 0.678.
Sequence UGAAGUUAAUGGGCCCUGG against MYL12BP2 displayed a seed-corrected z-score of 0.711.
The sequence UUCUUUCCGAUGAUACUGC against PCBP2 registered a seed-corrected z-score of -3.36.
Turning to AGGUGGAAGAGAAAUAUCU against OR4D11, the seed-corrected z-score turned out to be -0.264.
In turn, UAAAUGUACCGUUUAAACC against LOC647481 registered a seed-corrected z-score of 0.567.
In the case of UCAUUGACAUUGGUCACGG against CYP27C1 it was -0.22; in that of AAAACGACUCUUCAUACUG against CLRN2, -1.29.
As for UUCUCUUCCAUCUCCGCCC against TNRC18, the seed-corrected z-score is -0.725.
Then UUAGCAUGAUGAUCAAGGC against LIN28B, with 0.22.
In the case of UGUAGUCACUUUCACAUUC against CCR2 it was -2.02; in that of UUUGUAGAGAAGUUUCACC against ZNF517, 0.211.
As for AGGGUAUUUACCUUCUUGC against LOC729696, the seed-corrected z-score is -2.56.
In the case of UCUGCUACUCCAUUGAUCU against TRMT12 it was -1.63; in that of UUAGCUGCUGGGAACACUG against IL18BP, -2.28; in that of UUUAUGGAUCUAAUUGUCG against CBWD1, 0.289.
With UAUCUGGUAUGCUACGUCC against CCDC7, the seed-corrected z-score was found to be 0.683.
Then UUUUCUGCCUGAUCUAACU against MAP3K7CL, with 0.11.
Consider UAUAUGAUUAACAAAACGG against XKR3, for which the seed-corrected z-score stood at 0.439.
In the case of AUACCUGCUAAUGUCAUCC against ERCC6 it was -3.8; in that of UUGUAUUCCACAGAAGUAA against SLC25A41, 0.115; in that of UAUCUAGUGCAGUAUAUCG against COPS2, 0.174.
On to UGCACAUCCUUGUCUAUGC against SGSM2, for which the seed-corrected z-score stood at 0.184.
In the case of AAAGUCACGUUUUCCGCGC against RGS14 it was 0.981; in that of UUCCAUAGUAGUAGGAUCU against TMEM14B, 0.134; in that of UACAACAAUAGCCACAGCU against OR52W1, -2.15.
UAUUGUCCAAAUGCUCAGG against SALL1 yielded a seed-corrected z-score of -0.159.
For the sequence UACGCUUGAAGUACCGAUG against SLC7A1, the seed-corrected z-score is -2.19.
Then GCUUGCACGACUCACAGAC against DEFB105A, with 1.34; and UCGGUAACAAAAAUUAGUG against RNF217, with 0.42; and AUACUGCCGAUAUAUCAGC against AP4S1, with -0.442.
Sequence UGGUUAGCAAUGCAUAUUC against SV2C returned a seed-corrected z-score of 0.364.
On to UAACUGAAUGGCAUCCCGG against C6orf226, for which the seed-corrected z-score was 0.21.
Consider UACGAGGAUGUUGUAUUCC against N4BP1, for which the seed-corrected z-score is -0.092.
Then UCUGCGGAAACUUUGGUGG against CDH11, with -0.023; and UCCGUUUCCACAUGGUCGC against TEKT4, with 0.747; and AGCUUGUACAGUGUUAUCC against PTPN4, with -2.22.
Then UCAAUUAUUCCUCUCCGUC against HEY1, with -0.248; and UUUCAGAGCCUUUCCCUGC against LTA, with -0.389; and UCAGAGAUCAAAGAGAAGU against TUBB4A, with 0.356.
In the case of UAUGCUAAGGUAGCAGUUG against RNF133 it was 0.16.
On to UUAGGUGCACCAGUAAGAG against PEX2, for which the seed-corrected z-score was -1.19.
Then UCUCCUAUAGGACCUGUGC against MGAM, with -0.17.
In turn, AGAUGUUCCACACUCUGCC against C1orf95 registered a seed-corrected z-score of -3.59.
Then UUCCGGUACAAGAUAUUCC against QRSL1, with 0.059; and UGCAGUAGAAUUUACACGC against RB1, with -2.42.
Take UUCUUACUCCAAUAUCUCC against WWC2: the seed-corrected z-score was -0.0295.
Then UGAAGGAAGAAUCGUCGCC against PTHLH, with -0.782; and UCGAUUUUGAGAAUCAAUG against VPS45, with 0.271.
Then AUUGAGUAUCACGUCAUCC against TTLL4, with -2.43.
Then UACAUCUCCAGGGUCAGCG against CALY, with -0.514; and AUGGGUUCCAGCAACAAUC against TMEM65, with 0.797; and UGGUAUAUAAGGGAUGAGC against ZNF611, with -2.07.
Consider AGUGAUGACAUUGAUAUCG against SYDE1, for which the seed-corrected z-score was 1.21.
Then UUAUGUGAACCAUCGCAGG against CISD2, with 0.515; and AAUCUAACUGCAUUCGUUG against RSBN1L, with 0.409.
AAUGGUAUCAUUCACCUUG against RPS4X had a seed-corrected z-score of 1.54.
In the case of UCAGGUUUAAGAGGUAUGC against TRAM2 it was 0.485.
Then UGAAUAAUACCUAUAAUCC against OR4F6, with -0.573.
Then ACUGUAAUUACUAAGAUCU against CXCR2, with -1.37; and UAUAUCAUUAAGCAAUGCC against SF3B1, with -3.22; and UACUUUUGAUGCACUAGUC against ETAA1, with -1.14.
The sequence UGCUUUUAGAAAGUCCAUG against HAUS1 yielded a seed-corrected z-score of -0.637.
Then UUGGUAGAGAGGUAAAAUG against KRTAP4-4, with 1.06; and UUGAGUCUUAGCAAUGUGA against KIAA0895L, with -0.000345; and UCAAUGUUCACCACACGGC against PLEKHH1, with -2.41.
UGACUGGAUAUAUCCACUG against RAB20 had a seed-corrected z-score of 0.37.
In turn, UGAAGGCCAACCGCUCUGU against ALG1L6P yielded a seed-corrected z-score of 0.486.
UUUCUUAUUGUUGCGGCAG against SNRPD2 displayed a seed-corrected z-score of -2.78.
AGAAGUUUUUGCUCUGUCC against DYRK4 had a seed-corrected z-score of 0.321.
In the case of UAUAUGUCUCGCAUUUGCC against TRE17 it was -1.17; in that of UAUGCUUUCUUGACAGCCC against KCNAB1, -4.96.
Sequence UUUAGAGCGAGUGGUUAGC against PPHLN1 registered a seed-corrected z-score of 0.884.
In the case of UUCUUGUAGUCCUCUAGGC against FZD8 it was 0.236; in that of UUUGUUCCUUUUCGAGUUC against CCDC127, 2.99; in that of UUCUUUUGUCCAUACAAUC against TAS2R45, -2.34.
In the case of UCCAGUUCUUUCUUGGUCG against GTPBP6 it was 0.447; in that of ACUGGAACAAGAACCGUCC against PDIA5, 0.508.
With UAAGACUCAAAGUUCCCAG against LOC642502, the seed-corrected z-score was -0.393.
Sequence UUUACAGCUGAUGAUAUGG against RWDD4 yielded a seed-corrected z-score of -0.249.
The sequence UUACGGACAUCCGAUCUUC against DPYS showed a seed-corrected z-score of -0.0377.
Regarding UUGAGGAUACAGCACAGCC against SERPINI1, the seed-corrected z-score is -0.491.
For UCAACACCCAGGUAGCGGA against DUSP26, the seed-corrected z-score is -2.05.
As for UAAGCAUCCAGUAGGCAGG against XBP1, the seed-corrected z-score was -3.08.
Turning to UGACGUGUCAUUCUCAUAC against ZNF69, the seed-corrected z-score is -2.01.
In the case of UCAUUUAGCUUUACCACCC against AHCYL1 it was 0.0585; in that of UUACAGGUAGCGGCAAGCA against SP8, 0.823; in that of UAGUGCACCACGCAGGUCU against FKBP1A, 0.92.
In turn, AAAGCUUCCCUCAACUUGC against TAS2R9 came in with a seed-corrected z-score of -0.00509.
Regarding UUCUCCUUCACAUACCGGC against CLK3, the seed-corrected z-score came out at 0.176.
Consider UCCAAGUUCACGAAGAUUU against MMD, for which the seed-corrected z-score is 0.344.
Then AAAGUGGACACCAUAGACC against HGD, with 0.0682; and UAUGGUUACAAAGGGAACU against ZNF669, with 0.508.
In the case of CUGCUUCUGAGCGUUUGCG against MED14OS it was -2.09.
In turn, UCCUUGACCAGAAAUCUCA against TRIM31 gave a seed-corrected z-score of -0.472.
As to ACUGUUAUCAGGAAAGUCC against PLCB2, the seed-corrected z-score turned out to be -0.539.
On to UUAAUUGCUAUGUUGUUGG against NFS1, for which the seed-corrected z-score is -0.476.
Then UCUUCAAUAAUGAUCUCCU against MRI1, with 0.722.
In the case of AUUUGGACCAGUAUGCUUC against HNRNPH1 it was -2.98; in that of UGUGUGAGCAUGAAGCGAG against SSNA1, 0.0225; in that of UUUAGCAACAGGUACAUUC against APBB1, -0.4.
Consider UUGGUAUCAAGGUCUACAC against DENND4B, for which the seed-corrected z-score was -0.319.
On to AAACUAGUAACUCCUCGUC against PRDM8, for which the seed-corrected z-score is -2.41.
In the case of UCAAGGACCAGGCCGUUUU against ALG1L3P it was 1.09; in that of AAACCUUUUGCAUCUAUGG against GSTA12P, 0.753; in that of UAGGAUUACAGCAAUCAUC against 11-Mar, 0.0159.
Then UAUGAGUCCACAAUUGAUC against TMEM19, with -11.
UUUCGAUCUCUGUUAAGCC against C2orf40 yielded a seed-corrected z-score of 0.448.
Then AACGGUAGAAGCUGCAUGC against NOP58, with -1.46.
Then AAAGGGACACUGAUUCAGU against TRAM1, with -2.59; and UCUCCUCCUCGAAAAGUGC against SLC12A7, with 0.16; and UCCUGGAUACGCAACUUGA against C2orf68, with -0.63.
With UUAGAUACUCUGCAGGAUG against EPHA5, the seed-corrected z-score is 0.46.
UGCAGUAAACAUUUCGUUG against ADAMTS9 displayed a seed-corrected z-score of -0.75.
Consider UAGGUAAGGACGGAAACGC against ZPBP2, for which the seed-corrected z-score is 0.591.
Then AUAAGAACAACAAAUACAC against C2CD4A, with 0.789; and UACCCAAUAAAGGUCUACC against LMO2, with 0.642.

Values taken from PubChem BioAssay AID1159506 (National Center for Advancing Translational Sciences (NCATS), 2015).
